From the emibetuzumab library of Makowski et al. (2022)
Some of the results follow. No count for the full screen is at hand.

B1: VH:VL chains; a variant is named by its letters at X, in order (parent)
chain 1: QVQLVQSGAEVKKPGASVKVSCKASGYTFTDYXMHWVRQAPGQGLEWMGXVNPNXXXTTYNQKFEGRVTMTTDTSTSTAYMELRSLRSDDTAVYYCARXNXLDXWGQGTTVTVSS
chain 2: DIQMTQSPSSLSASVGDRVTITCSVSSSVSSIYLHWYQQKPGKAPKLLIYSTSNLASGVPSRFSGSGSGTDFTLTISSLQPEDFATYYCQVYSGYPLTFGGGTKVEIK

Variants of: B1
Test: yeast display scFab, FACS + sequencing
Conditions: with MET
Outline: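 Antigen binding was called positive for sequences present in both antigen-positive samples and negative for those present only in the input. These calls came from deep sequencing, in two replicates, of round-3 sorted and input populations from a heavy-chain CDR mutant scFab yeast surface library. The library was first enriched twice magnetically on HGFR-Fc-coated Protein A beads and then by FACS, gating the top 50% antigen-positive cells after 3 h labelling at room temperature with 1 nM HGFR-Fc plus anti-Myc in PBSB with 1% milk.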

Variant | antigen binding call
AAEGGYAV | no binding
VKGASDWA | no binding
VTTKSDSA | no binding
VTTKSDGA | no binding
YTARGSAA | binds
YREKGAAA | binds
YRARGSLA | binds
YRARGSAA | binds
DTRGADAV | no binding
DEGAGDGF | no binding
YKTRGFGA | no binding
YRARSSLA | binds
YKTRGSAA | binds
FAARAFGV | no binding
SEEASDGA | no binding
YRAGGSVA | binds
YREGGFVA | no binding
YRAGGYVA | binds
YRAGGFVA | binds
YRAGGVVA | binds
YRKGGFVA | no binding
DTGTGSSA | no binding
STTKSDGV | no binding
VAGTGDWA | no binding

Variant | antigen binding call
YKGGGALD | binds
YKGKGALD | binds
YKKGGSLD | binds
FKGKGAGD | binds
YKGAGALD | no binding
YKEEDSLD | no binding
FKGKGVGD | no binding
DTTGSASD | no binding
VAGGDDWV | no binding
FKGRGALA | binds
YKGKGSLD | binds
FKGKGALD | binds
YRAGASAV | binds
YRGAASAV | binds
DAGEASAV | no binding
YRARSSAD | binds
SEARSSAD | no binding
YRAGSSAD | binds
VRAGADSV | no binding
YAEESSAD | no binding
YAGEASAV | no binding
VRAGADAV | no binding
DAGTAFSS | no binding
VEREADWF | no binding

Variant | antigen binding call
YREKDSAD | binds
YRAGASAD | binds
YAEKDAGD | no binding
YRARGSAD | binds
FREKDSAD | no binding
YRAKGSAD | binds
DTEEGDVA | no binding
DAKEGDAD | no binding
DTGEADAS | no binding
VRGKGAAD | binds
VKGKGAWD | binds
VRGKGAWD | binds
VKGEAAWD | no binding
VRGKGAVD | binds
VEGKGAGD | no binding
VAGKGVLD | no binding
VAGKGAGD | no binding
YEKETVVA | no binding
YKGKGAWD | binds
YKGKSAWD | no binding
SEARSAGV | no binding
YRARSSGV | binds
DRAGDAGV | no binding
YRARSASV | binds

Variant | antigen binding call
YRARSAGV | binds
SEARSSGV | no binding
STEGDAGA | no binding
DATRGAGY | no binding
YRKGSSGD | binds
YRKGDSLD | binds
VEKGGSGD | no binding
VRKGSSGD | binds
YRKGDSGD | binds
ARKGSSGD | no binding
VTGTGAAV | no binding
YRKGDAGD | binds
FRGRGYAV | binds
FRGRGYVA | binds
FRGRGYVV | binds
FAAGSYAV | no binding
FRGRGYWV | binds
VTGEDAVV | no binding
SEEGTAGA | no binding
DRGRGDWV | no binding
FRGRGDWV | binds
YGGTSYSV | no binding
VRATGYWA | no binding
SRGRGYSV | no binding

Variant | antigen binding call
FAGGGDWV | no binding
YRGRGYWA | binds
YRGRGYSV | binds
YRGRGYWV | binds
AKERGDGV | no binding
VETEGDAV | no binding
ARGRGAWV | no binding
FKGRGAWV | binds
YRGRGVWV | binds
FRGRGAWV | binds
YGGRGDWV | no binding
FKGRGVWV | no binding
VTGGGDGA | no binding
YRGRGSAF | binds
VEGGGDAA | no binding
DAGGAAVA | no binding
DAGGAAAA | no binding
YRGGASAA | binds
YRGGAAAA | binds
YEGGADVA | no binding
YRGGGSAA | binds
VEGGGSSA | no binding
VRGGGSAA | binds
DTKAASSA | no binding

Variant | antigen binding call
SEGGSAAY | no binding
DEGGTDGV | no binding
YEERTAAA | no binding
DEGGTAAA | no binding
VREGSSAA | no binding
YRGRTAAA | binds
YRGGTAAA | binds
VRGRSSAA | binds
YRGRGYGS | binds
YRAGGYGF | binds
YRTRDVGF | no binding
YRAGGVGF | binds
YRGRGYVS | binds
DKTGDDVF | no binding
SEKKDYSA | no binding
DGGGGYWF | no binding
YRGRGYGA | binds
YEGGGYSF | no binding
DRGGGDGV | no binding
YTGGDDGF | no binding
YRGGGDGF | binds
YRGGGYGF | no binding
YRGRGYGF | binds
SETGADVA | no binding

Variant | antigen binding call
DTGRGSGV | no binding
VTGTGSLD | no binding
YTGRGSLD | binds
YTGTSSLD | no binding
YTGRGSGV | binds
FTGRGAGV | no binding
YRARGASA | binds
DRAGDDSA | no binding
YRAGGDSA | binds
YRARSASA | binds
YRAGGASA | binds
VEGTGVGD | no binding
DAGKGAVY | no binding
STTGGDGV | no binding
FAKTDAGF chain 1 G108D | no binding
SGRGNAGD | no binding
YATKGFGD | no binding
YRAKGAAD | binds
FRGEGAAD | binds
FTAGGAAD | no binding
FRTKGAAD | binds
YRTKGAAD | binds
FKGEGAAD | no binding
ATGGGYVA | no binding

Variant | antigen binding call
YTRGAASD | no binding
YKRGAAGD | binds
YKRAAYGD | no binding
YRRGAAGD | binds
YKRGSAGD | binds
FEKGSDVA | no binding
VETEGDVY | no binding
FTGEDDVY | no binding
DAGGGSSS | no binding
YKGKGSVS | binds
YKGGGAGS | binds
YKGRSSSS | binds
YKGKGAGS | binds
DEGGGAGS | no binding
VEGGTAGS | no binding
YKGKGYVD | no binding
DKEGGSSS | no binding
YEKEDYLA chain 1 G108D | no binding
FAKEGDGD | no binding
YKGKGSGS | binds
YKGKGSGA | binds
YKRGGAGS | binds
VKAGGDGS | no binding
YKGKGSSS | binds

Variant | antigen binding call
YARGGAGA | no binding
YTGTGSGA | no binding
DTAESDLD | no binding
SEARSSWV | no binding
YKGRAAGS | binds
YKGKGAWS | binds
AKGRAAAS chain 1 D103N | no binding
VKGRADGS | no binding
DKEGGDAV | no binding
FEKEGDAA | no binding
YTERGFGV | no binding
YRARGYGV | binds
YRARGVGV | binds
YRARGSGV | binds
YRARGFGV | binds
YTARDVGV | no binding
YRARGAGV | binds
YRARGAWV | binds
YAAGGDGV | no binding
YRARGDGV | binds
YRAETDGV | no binding
YRARSAWV | binds
